Test results published in the supplement of paper PMC7380943.
Counter-ions that a name gives are not always drawn.

What was measured:
[1] = system: CLZ3 (HCA2 human fibroblast dual HR-NHEJ reporter); experiment: NHEJ repair efficiency (GFP+ cells) relative to control (log10 fold); higher = more non-homologous end joining; conditions: 5 µM; doxycycline 0.5 ug/mL
[2] = system: CLZ3 (HCA2 human fibroblast dual HR-NHEJ reporter); experiment: HR repair efficiency (tdTomato+ cells) relative to control (log10 fold); higher = more homologous recombination; conditions: 5 µM; doxycycline 0.5 ug/mL
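Wherever HR repair efficiency (tdTomato+ cells) relative to control is given: compound given one day before doxycycline, which switches on I-SceI endonuclease expression to create double-strand breaks within the integrated reporter.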
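Wherever NHEJ repair efficiency (GFP+ cells) relative to control is given: compound given one day ahead of doxycycline, which switches on I-SceI endonuclease to cut the chromosomally integrated reporter and create DSBs.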

Row | Compound | NHEJ repair efficiency (log10) [1] | HR repair efficiency (log10) [2]
1 | OC[C@H]1O[C@H](OC[C@H]2O[C@@H](O[C@@H]3OC=C[C@H]4[C@H](O)[C@@H]5O[C@]5(CO)[C@@H]34)[C@H](O)[C@@H](O)[C@@H]2O)[C@H](O)[C@@H](O)[C@H]1O [Rehmannioside A] | 0.0412 | -0.0566
2 | Cc1nc(C)c(C)nc1C [Ligustrazine hydrochloride] | 0.0819 | 0.079
3 | COC(=O)[C@@]1(C)CC[C@]2(C(=O)O)CC[C@]3(C)C(=CC[C@@H]4[C@@]5(C)C[C@H](O)[C@H](O)[C@@](C)(CO)[C@@H]5CC[C@]43C)[C@@H]2C1 [Phytolaccagenin] | 0.0274 | 0.0241
4 | C=C1CC[C@@H]2[C@](C)(CO)[C@H](O)CC[C@@]2(C)[C@H]1C/C=C1\C=COC1=O [Dehydroandrographolide] | 0.015 | 0.116
5 | COc1cc(CNC(=O)CCCC/C=C/C(C)C)ccc1O [Capsaicin] | -0.0748 | -0.0984
6 | C=C1C(=O)[C@@]23CC[C@@H]4C(C)(C)[C@H](O)CC[C@@]4(C)[C@@H]2[C@@H](O)C[C@@H]1C3 [Tenuifolin A] | -0.0342 | -0.13
7 | COc1ccc([C@H]2OC[C@H]3[C@@H]2CO[C@H]3c2ccc(O[C@@H]3O[C@H](CO)[C@@H](O)[C@H](O)[C@H]3O)c(OC)c2)cc1OC [Phillyrin] | -0.0633 | -0.0538
8 | O=c1ccc2ccc(O)cc2o1 [Umbelliferone] | 0.115 | 0.269
9 | CC(C)=CCc1c(-c2ccc(O)cc2O)oc2c3c(cc(O)c2c1=O)OC(C)(C)C=C3 [Morusin] | 0.0648 | -0.298
10 | CC(C)=CC[C@H](O)/C(C)=C/CO[C@@H]1O[C@H](CO)[C@@H](O)[C@H](O)[C@H]1O [Rosiridin] | 0.096 | 0.104
11 | COc1cc(/C=C/CO)ccc1O[C@@H]1O[C@H](CO)[C@@H](O)[C@H](O)[C@H]1O [Coniferin] | 0.0205 | 0.0767
12 | C[C@H](CCC(=O)NCCS(=O)(=O)O)[C@H]1CC[C@H]2[C@@H]3C[C@H](O)[C@@H]4C[C@H](O)CC[C@]4(C)[C@H]3CC[C@]12C [Taurohyodeoxycholic Acid] | 0.0397 | 0.133
13 | COC(=O)[C@H](c1ccccc1Cl)N1CCc2sccc2C1 [Clopidogrel bisulfate] | 0.138 | 0.138
14 | O=c1cc(-c2ccccc2)oc2cc(O)cc(O)c12 [Chrysin] | 0.01 | -0.15
15 | C=C1CCC[C@]2(C)C[C@@H]3OC(=O)C(C)=C3C[C@@H]12 [Atractylenolide Ii] | -0.0767 | 0.118
16 | COc1cc(-c2oc3cc(O)cc(O)c3c(=O)c2O[C@@H]2O[C@H](CO)[C@@H](O)[C@H](O)[C@H]2O)ccc1O [Isorhamnetin-3-O-Glucoside] | -0.0722 | -0.00603
17 | CC(C)(O[C@@H]1O[C@H](CO)[C@@H](O)[C@H](O)[C@H]1O)[C@H]1Cc2cc3ccc(=O)oc3cc2O1 [Nodakenin] | -0.0969 | 0.0112

Row | Compound | NHEJ repair efficiency (log10) [1] | HR repair efficiency (log10) [2]
18 | c1ccc([C@H]2CN3CCSC3=N2)cc1 [Levamisole hydrochloride] | 0.0656 | -0.0158
19 | CCCCCCCCC[C@H](O)CC(=O)CCc1ccc(O)c(OC)c1 [10-Gingerol] | 0.0104 | 0.0717
20 | O=C(O)C(O)c1ccccc1 (stereo not drawn) [Mandelic Acid] | 0.0554 | 0.105
21 | C=C(C)[C@@H]1CC[C@]2(C(=O)O)CC[C@]3(C)[C@H](CC[C@@H]4[C@@]5(C)CCC(=O)C(C)(C)[C@@H]5CC[C@]43C)[C@@H]12 [Liquidambaric Acid] | -0.0687 | 0.0487
22 | CC1(C)CCC2(C(=O)OC3OC(CO)C(O)C(O)C3O)CCC3(C)C(=CCC4C5(C)CCC(OC6OC(C(=O)O)C(OC7OCC(O)C(OC8OC(CO)C(O)C(O)C8O)C7O)C(O)C6O)C(C)(C)C5CCC43C)C2C1 (stereo not drawn) [Oleanoside A] | -0.111 | 0.164
23 | CCCCCCCC/C=C\CCCCCCCC(=O)OCC(COC(=O)CCCCCCC/C=C\CCCCCCCC)OC(=O)CCCCCCC/C=C\CCCCCCCC [Glycerol Trioleate] | -0.000616 | 0.0182
24 | CC1CCC(C(C)C)C(O)C1 (stereo not drawn) [Menthol] | 0.0621 | -0.0345
25 | C=CCc1ccc(O)c(OC)c1 [Eugenol] | 0.027 | -0.0172
26 | COc1ccc(/C=C/c2cc(O)cc(O[C@@H]3O[C@H](CO)[C@@H](O)[C@H](O)[C@H]3O)c2)cc1 [Desoxyrhaponticin] | 0.161 | 0.245
27 | COc1cc2c(cc1OC)-c1cc3ccc4c(c3c[n+]1CC2)OCO4 [Epiberberine] | -0.03 | 0.05
28 | C=C[C@H]1[C@H](O[C@@H]2O[C@H](CO)[C@@H](O)[C@H](O)[C@H]2O)OC=C(C(=O)OC)[C@H]1CC(=O)O [Secoxyloganin] | 0.0169 | -0.19
29 | Cn1cnc2c1c(=O)[nH]c(=O)n2C [Theobromine] | -0.0855 | 0.141
30 | O=C(/C=C/c1ccc(O)c2c1[C@H](C(=O)O)[C@@H](c1ccc(O)c(O)c1)O2)O[C@H](Cc1ccc(O)c(O)c1)C(=O)O [Lithospermic acid] | 0.072 | 0.0325
31 | O=C(O)c1cc(O)c2c(c1)[C@H]([C@H]1c3cc(C(=O)O)cc(O)c3C(=O)c3c(O[C@@H]4O[C@H](CO)[C@@H](O)[C@H](O)[C@H]4O)cccc31)c1cccc(O[C@@H]3O[C@H](CO)[C@@H](O)[C@H](O)[C@H]3O)c1C2=O [Sennoside A] | 0.0438 | 0.131
32 | C[N+](C)(C)CC(=O)O [Betaine] | -0.243 | -0.337
33 | CC1(C)C=Cc2c(ccc3c2OC[C@@H](c2ccc(O)cc2O)C3)O1 [Glabridin] | -0.0493 | -0.0637
34 | CC(C)=C1CC[C@@H](C)CC1=O [Pulegone] | 0.114 | -0.0589
